Lamin A splicing: changes lamin A minigene splicing in HeLa cells | HeLa LMNA splicing GFP/RFP minigene ratio, 48 h | Potency, µM (highest dose often 46.1 µM), inactives show at the top dose ratio change, negative = inhibition, usual class: inhibitors | 200,000 tested, 0.01% active | AID 1487; active = well fitted inhibition curve with a large enough effect in the signal ratio, with a control signal flat, not every such curve was filed as active; inconclusive = small, poorly fitted or top-dose-only effect, or effect the other way, or a change in a side signal; the % refers to the signal ratio; also: % is scaled to controls: 0 for no effect and ±100 for the full control effect
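S3 HeLa cells stably expressing lamin A-EGFP splicing minigene plus DsRed2, 600 cells/well, 48 h compound exposure at 37C. Laser-scanning cytometry; analysed as GFP (500-530 nm)/RFP (575-640 nm) total intensity ratio; 0.5% DMSO vehicle.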
HTT ATP protect: Huntington cell model cytoprotection by ATP luminescence; PC12 HTT-Q103 induced, cytoprotection, ATP luminescence, 40 h; AID 1471; Potency, µM (series often up to 56.4 µM), for the others: cytoprotection (ATP increase), most hits filed as activators; 230,000 tested, 0.14% active; active = well fitted curve in the direction sought with a large enough effect; inconclusive = small, poorly fitted or top-dose-only effect, or another doubt; inactive = no such curve, though single readings can be large; an effect the other way counts as inactive or inconclusive; also: % of control where 0% means no effect; nearly all actives have a fitted effect of over 45% in size
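Readout: ATPlite luminescence (ATP level). Model: stable PC12, inducible Htt exon1 Q103-GFP. Inducer: tebufenozide, 100 nM final. Compounds: dose series. No G418 in medium.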
HPGD block: inhibitors of human 15-hydroxyprostaglandin dehydrogenase (HPGD); purified HPGD, NADH fluorescence kinetic, PGE2 substrate; Potency, µM, for the others: at the highest dose activity change, negative = inhibition, actives largely listed as inhibitors; 150,000 tested, 4.3% active; AID 894; also: % is scaled to controls: 0 for no effect and ±100 for the full control effect
Target sequence (P15428 whole entry, looked up): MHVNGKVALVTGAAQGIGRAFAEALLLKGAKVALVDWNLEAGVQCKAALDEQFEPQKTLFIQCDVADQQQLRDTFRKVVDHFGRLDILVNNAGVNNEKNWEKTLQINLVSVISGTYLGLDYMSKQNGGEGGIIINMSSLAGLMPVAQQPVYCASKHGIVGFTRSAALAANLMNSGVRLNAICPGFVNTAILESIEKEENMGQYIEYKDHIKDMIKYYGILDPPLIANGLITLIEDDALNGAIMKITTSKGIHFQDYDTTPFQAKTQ
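NADH formation kinetics: reaction with 30 uM PGE2 and 1 mM NAD+ (final), 20 nM enzyme, Tris-HCl pH 8 with Tween 20, after 15 min compound preincubation at room temperature. Fluorescence change, last versus first of five reads.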
JMJD2E inh: inhibitors of human JMJD2E histone demethylase. B2RXH2. Potency, µM (titrated, usually from 57.1 µM), inactives show at the top dose activity change, negative = inhibition, usual class: inhibitors. 230,000 tested, 1.6% active. AID 2147. JMJD2E catalytic domain, FDH-coupled NADH fluorescence (FDH is formaldehyde dehydrogenase);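 also: 0% = wells with enzyme and -100% = buffer wells without enzyme; nearly all actives have a fitted effect of over 50% in size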
ALDH1A1 block: ALDH1A1 (human) enzyme inhibition; P00352; Purified ALDH1A1, NADH fluorescence, propionaldehyde substrate; Potency, µM (doses to about 75.3 µM), for inactives: top-dose activity, negative = inhibition, actives largely listed as inhibitors; 220,000 tested, 7.3% active; AID 1030;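 also: plate controls were no enzyme wells and a reference inhibitor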
Target sequence (P00352 whole entry, looked up): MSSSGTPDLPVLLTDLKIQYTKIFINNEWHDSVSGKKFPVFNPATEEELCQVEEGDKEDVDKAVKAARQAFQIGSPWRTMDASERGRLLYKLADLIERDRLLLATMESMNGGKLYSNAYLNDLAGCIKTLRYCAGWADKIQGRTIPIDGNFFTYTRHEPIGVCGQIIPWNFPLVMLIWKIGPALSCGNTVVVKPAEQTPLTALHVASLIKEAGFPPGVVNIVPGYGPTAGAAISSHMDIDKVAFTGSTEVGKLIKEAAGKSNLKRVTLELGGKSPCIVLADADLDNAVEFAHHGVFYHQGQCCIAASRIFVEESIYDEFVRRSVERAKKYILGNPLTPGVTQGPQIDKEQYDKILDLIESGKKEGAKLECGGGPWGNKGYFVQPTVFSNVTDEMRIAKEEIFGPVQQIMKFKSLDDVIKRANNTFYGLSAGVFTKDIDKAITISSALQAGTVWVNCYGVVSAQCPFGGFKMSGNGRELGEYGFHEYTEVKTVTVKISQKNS
HttQ103 aggreg: reduces HttQ103-GFP aggregates in PC12 cells. 220,000 tested, 1.1% active. Potency, µM (titrated, usually from 46.1 µM), for inactives: at the top dose activity change, negative = inhibition, usual class: inhibitors. PC12 HttQ103-GFP aggregates, Acumen cytometry, 40 h. AID 1688; active = well fitted curve in the direction sought with a large enough effect; inconclusive = small, poorly fitted or top-dose-only effect, or another doubt; inactive = no such curve, though single readings can be large; an effect the other way counts as inactive or inconclusive; also: % is scaled to controls: 0 for no effect and ±100 for the full control effect; nearly all actives have a fitted effect of over 60% in size
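Using laser scanning cytometry, GFP-positive aggregates were counted after lysis of PC12 cells induced with 100 nM tebufenozide to express HTT exon 1 Q103–GFP. Compounds were tested in titration.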
Numbers without * were called inactive; ? = inconclusive; / = not tested or not shown; ! = not active in a repeat; [ ] = another dose, or the depositor's remark. Most compounds without a hit are left out; they make up all but 9.2% or so of the library. Unless noted, calls follow the shape of the dose curve; as a rule, active = well fitted inhibition curve with a large enough effect (not every such curve was filed as active); inconclusive = small, poorly fitted or top-dose-only effect, or another doubt; inactive = no such curve, though single readings can be large or run the other way. Potency is read from the fitted curve at half-maximal effect.

SMILES | Lamin A splicing | HTT ATP protect | HPGD block | JMJD2E inh | ALDH1A1 block | HttQ103 aggreg
O=C1NC2(CCCCC2)NN1c1ccccc1 | ? | -12% | -7% | 7% | -5% | 1%
O=C1CCN(S(=O)(=O)c2ccccc2)CCN1CCOCc1ccc(Cl)cc1 | / | 1%[10 µM] | / | 22% | / | 3%[9.22 µM]
Cc1cc(C)n2c(SC/C(O)=C(\C#N)c3nc4ccccc4[nH]3)nnc2n1 | -3% | 12% | ? | ? | 18µM* | -11%
Cc1ccc(-c2nc3cc(N)ccc3o2)c(C)c1 | 3% | 3%[0.074 µM] | ? | ? | ? | 1%[9.22 µM]
Cc1ccc(/C=C2\SC(=S)N(CC3CCCO3)C2=O)o1 (centres undefined) | / | -25%[10 µM] | / | ? | / | -2%[9.22 µM]
Cc1ccc(Oc2ccc(OCC(=O)NC(CC(C)C)C(=O)O)cc2)cc1 (centres undefined) | -13%[46 µM] | 5%[10 µM] | / | 6% | 6.3µM* | -5%[9.22 µM]
O=C(Nc1ccc(Cl)cc1Cl)c1cc(S(=O)(=O)N2CCc3ccccc32)ccc1F | -4%[46 µM] | / | / | / | / | /
COc1ccccc1/C=c1\sc2nc(-c3ccccc3OC)nn2c1=O | 12% | 2% | -8% | 9% | 6% | 1%
O=C(Nc1cccc(-c2nc3cccnc3s2)c1)c1ccco1 | -23% | -55% | -26% | ? | -2% | 16µM*
O=C(COC(=O)c1ccc(CO)cc1)NCc1cccs1 | 8% | 47%[0.074 µM] | 32µM* | 10% | 5% | -13%
Cc1ccc(/C=C2\SC(=S)N(C3CCS(=O)(=O)C3)C2=O)cc1 (centres undefined) | / | 30% | / | 2% | -17% | ?
O=C1CSC(=NC2CCCCC2)N1 | -12% | -10%[10 µM] | -8% | 4% | 7.9µM* | 21%
O=C(Nc1ccc(Oc2ccccc2)cc1)C1CCN(c2c3c(nc4ncnn24)CCC3)CC1 | ? | -66% | -15% | -7% | ? | 8.9µM*
Cc1cccc(NC(=O)c2cc(NC(=O)C3CC=CCC3C(=O)O)ccc2N2CCOCC2)c1 (centres undefined) | -12% | 43%[10 µM] | -3% | -4% | 3.2µM* | -10%
O=C(N/N=C/c1ccc(N2CCCCC2)o1)c1ccccc1[N+](=O)[O-] | -1% | / | 10µM* | -23% | ? | ?
CCCOCC(C)O (centres undefined) | / | -31% | 0% | / | -4% | /
CCCCC/C=C\C/C=C\C/C=C\C/C=C\CCCC(=O)C(F)(F)F | / | ? | -4% | / | 20µM* | /
CCOc1ccc(Nc2ncnc3c2cnn3Cc2ccccc2)cc1 | 11% | -30% | ? | -15% | 11µM* | -25%
O=C(CSc1nnc(SCc2cccc3ccccc23)s1)N/N=C/c1c[nH]c2ccccc12 | ? | 12%[10 µM] | -9% | -5% | 14µM* | -1%
C=C1CCN([C@@H](C)C(=O)NCc2ccc(Cl)cc2)S(=O)(=O)c2ccccc21 | / | -1%[10 µM] | / | 17% | / | 10%[9.22 µM]
O=C(NCCCCNC(=O)c1ccco1)c1ccco1 | 1% | 14%[10 µM] | -6% | -1% | 2% | 17%
CC1(C)S[C@@H]2[C@H](NC(=O)COc3ccccc3)C(=O)N2[C@H]1C(=O)O (tested in a mixture with another compound) | ? | -7%[40.3 µM] | -11% | 2%[25.5 µM] | 18%[20.9 µM] | /
CCOC(=O)c1c(C)[nH]c(C)c1-c1ccccc1OC | 8% | -22% | -7% | -10% | -13% | 9%
O=C(NCc1ccncc1)c1ccc(Oc2ccccc2)cc1 | ? | 0%[10 µM] | / | -7% | -7% | 11µM*
Cc1ccc(OC(=O)c2cc(-c3ccc4c(c3)OCCO4)on2)cc1C | 5%[46 µM] | / | / | / | / | /
SMILES | Lamin A splicing | HTT ATP protect | HPGD block | JMJD2E inh | ALDH1A1 block | HttQ103 aggreg
Cc1ccccc1Nc1nc(N)nc(COC(=O)c2cccc(S(=O)(=O)NCc3ccccc3)c2)n1 | -9% | 20%[10 µM] | 28µM* | -9% | 11% | 0%
COc1ccc(C(NC(=O)c2cccnc2)c2cc(Cl)c3cccnc3c2O)cc1OC (centres undefined) | ? | -76% | -15% | -20% | 6% | 2.8µM*
CCCCC(=O)Nc1ccc(N2CCN(C(=O)CC)CC2)cc1 | 4% | -5% | -17% | 4% | -1% | -4%
C[C@@H]1OC2C3=C(C(=O)[C@H]4O[C@@H]4[C@H]3O)[C@@H]1[C@H]1[C@H](C)OC=C3[C@H](O)[C@H]4O[C@H]4/C(=N\OCc4ccccc4)[C@@]321 | / | ? | / | / | -1%[13.5 µM] | /
CCOC(=O)c1c(NC(=O)CN2CCN(C(=O)c3ccco3)CC2)sc2c1CCCC2 | ? | 18%[10 µM] | -19% | ? | 24µM* | 25µM*
O=C1CCC(=O)N(O)CCCCCNC(=O)CCC(=O)N(O)CCCCNC(=O)CCC(=O)N(O)CCCCCN1 | / | 6%[10 µM] | / | 4.5µM* | / | 4%[9.22 µM]
Cc1cc(NS(=O)(=O)c2ccc(NC(=O)c3cc(-c4ccccc4Cl)nc4ccccc34)cc2)no1 | 12% | -20%[0.074 µM] | -24% | 7% | 11% | 32%
O=C(NCC(=O)N(Cc1cccs1)C(C(=O)NC1CCCCC1)c1ccco1)c1ccco1 (centres undefined) | 4% | 1%[10 µM] | -4% | -27% | 22µM* | 13%
O=S(=O)(c1ccc(F)cc1)c1nc(-c2ccccc2F)oc1N1CCCCC1 | 3% | -12% | -6% | -10% | 5µM* | -25%
O=C(c1cc(C(F)(F)F)cc(C(F)(F)F)c1)N1CCC2(CC1)CCN(c1ccncc1)CC2 | / | -19% | -6% | / | 13% | /
Cn1cnnc1SCC(=O)Nc1sc2c(c1C(N)=O)CCC2 | -1% | -12% | 18µM* | ? | ? | -20%
Cc1cccc(C)c1-n1c(C)cc(/C=N/NC(N)=S)c1C | 7% | 32% | -11% | 5% | ? | 12%
NC(=O)COC(=O)c1ccccc1SCC(=O)NC1CCCCCC1 | -1%[9.22 µM] | -31% | / | 5% | 28µM* | 7%
Cc1ccc(C)c(NC(=O)CN(C)C(=O)COc2ncnc3sccc23)c1 | ? | / | -7% | 3% | 11% | 14%
Cc1cc(C(=O)CN2C(=O)C3CC=CCC3C2=O)c(C)n1-c1ccccc1 (centres undefined) | ? | -113% | -13% | -7% | 22µM* | -8%
CCN(CCO)c1ccc(NC(=S)Nc2cccc(S(=O)(=O)N(C)C)c2)cc1 | / | -23% | / | ? | 25µM* | 27%
O=[N+]([O-])c1cccc(/C=N/n2c(COc3ccccc3)n[nH]c2=S)c1 | -2%[0.0737 µM] | 22% | 4µM* | ? | ? | 7%
O=C(/C=C/c1ccccc1)C1=C(O)C(=O)N(CCO)C1c1ccc2c(c1)OCO2 (centres undefined) | 11%[46 µM] | -7%[10 µM] | / | -29% | ? | -18%[9.22 µM]
O=C(NCC1CCCO1)c1ccc(COCC(F)(F)C(F)F)cc1 (centres undefined) | 8% | 19%[10 µM] | 14µM* | 0% | -1% | -8%
O=C1c2ccccc2C(O)(c2ccccc2)N1c1ccncc1 (centres undefined) | / | 5%[10 µM] | / | -8% | / | 10%[9.22 µM]
CCOC(=O)CSc1nc2c(sc3ccccc32)c(=O)n1CCCN1CCOCC1 | -8% | 10%[10 µM] | -22% | ? | 14µM* | -8%

Assay outcomes as filed in PubChem.
